TSHR antagonist = human thyrotropin receptor antagonism. P16473. TSHR-expressing cells, TSH-stimulated cAMP HTRF, 2 h; stronger effect = lower value. activity change, negative = inhibition, % at 11.5 µM. hit rate 0.2% among 330,000. AID 504810;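 active = activity change below a set negative limit, meaning inhibition stronger than a set level, cut at about -70% in these data; inconclusive = activity change between two set negative limits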; also: % is scaled to controls: 0 for no effect and ±100 for the full control effect
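Competitive HTRF cAMP read-out (cryptate anti-cAMP antibody, cAMP-d2; 30 min, room temperature) in freshly harvested TSHR cells. Compounds added before TSH at EC80 (4nM final), followed by 2 hours' incubation at 37 deg C.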
PTHR1 ag = activates the human parathyroid hormone receptor PTHR1; Potency, µM (highest dose often 115 µM), without a hit: at the highest dose activation, usual class: activators; Q03431; hit rate 0.075% among 410,000; HEK293 GP2 PTHR1 cells, GloSensor cAMP luminescence, 1 h; also: potency is read from the fitted curve at half-maximal effect; nearly all actives have a fitted effect of over 55% in size
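HEK-293-derived GP2 cells expressing PTHR1 and a GloSensor cAMP reporter, 3,000/well, plated overnight, given luciferin plus IBMX (each 0.5 mM as added) for 1 h at 37 °C, then compound for 1 h at 37 °C. Luminescence was read after 15 min at room temperature.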
GLP1R cytotox = cytotoxic in the GLP-1 receptor inverse agonist counter-screen | AID 624418 | HEK293 cAMP-luciferase reporter cells, luminescence, 24 h | Potency, µM (top dose mostly 38.3 µM), for the others: top-dose activity change, negative = inhibition, actives largely listed as inhibitors | hit rate 0.13% among 410,000;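 also: loss of luciferase light is scored as toxicity; potency is read from the fitted curve at half-maximal effect; % is scaled to controls: 0 for no effect and ±100 for the full control effect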
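1536-well qHTS counterscreen of the MLSMR; 200 cells/uL, 12 h pre-incubation, 23 nL cpd, 24 h at 37 deg C 5% CO2, luciferase detection reagent, 12 min RT, luminescence. Inhibition = undesired.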
GLP-1R inv ag = GLP-1 receptor (human) inverse agonism | P43220 | HEK293 GLP-1R CRE-luciferase, luminescence, 24 h; GLP-1R form is constitutively active | Potency, µM (highest dose often 38.3 µM), inactives show at the highest dose activity change, negative = inhibition, hits mostly inhibitors | hit rate 1.6% among 410,000; also: potency is read from the fitted curve at half-maximal effect; % is scaled to controls: 0 for no effect and ±100 for the full control effect; nearly all actives have a fitted effect of over 55% in size
Target sequence (P43220 whole entry, looked up): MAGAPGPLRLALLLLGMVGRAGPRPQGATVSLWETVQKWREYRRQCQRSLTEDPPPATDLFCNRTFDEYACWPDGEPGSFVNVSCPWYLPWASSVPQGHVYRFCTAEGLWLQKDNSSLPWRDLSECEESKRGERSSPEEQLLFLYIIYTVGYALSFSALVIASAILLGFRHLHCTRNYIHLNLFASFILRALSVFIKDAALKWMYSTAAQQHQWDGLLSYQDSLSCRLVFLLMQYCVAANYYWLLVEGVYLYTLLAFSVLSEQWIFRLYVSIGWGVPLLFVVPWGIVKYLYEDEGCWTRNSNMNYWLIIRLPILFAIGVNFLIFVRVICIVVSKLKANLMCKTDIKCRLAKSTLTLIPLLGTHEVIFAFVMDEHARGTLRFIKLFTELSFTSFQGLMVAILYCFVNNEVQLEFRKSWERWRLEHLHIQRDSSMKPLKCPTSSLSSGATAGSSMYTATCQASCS
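HEK293 cells stably co-expressing constitutively active GLP-1R and a cAMP-responsive luciferase reporter were seeded in DMEM with 10% Nu serum, given compounds after 12 h, and incubated 24 h at 37 deg C. Luminescence was then read.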
GLP1R ag = GLP-1 receptor (human) agonism; P43220; HEK293 GLP-1R CRE-luciferase, luminescence, 4-6 h; cells express a hypersensitive GLP-1R form; Potency, µM (titrated, usually from 45.6 µM), inactives show at the highest dose activation, usual class: activators; hit rate 0.007% among 380,000; also: potency is read from the fitted curve at half-maximal effect; % of control where 0% means no effect
Starred values were filed as active, the others as inactive; i = inactive; ? = inconclusive; . = no result shown; [ ] = dose if it differs, or a comment. Compounds with a hit are over-represented: about 1.8% of the library has one in this group of screens. Unless noted, calls follow the shape of the dose curve; as a rule, active = well fitted curve in the direction sought with a large enough effect; inconclusive = small, poorly fitted or top-dose-only effect, or another doubt; inactive = no such curve, though single readings can be large; an effect the other way counts as inactive or inconclusive.

SMILES	TSHR antagonist	PTHR1 ag	GLP1R cytotox	GLP-1R inv ag	GLP1R ag
Fc1ccccc1N1CCN(C(c2cccs2)c2nnnn2CCc2ccccc2)CC1 (centres undefined)	1	i	-9%	?	-2%
c1ccc(-c2csc(Nc3ccccn3)n2)cc1	-14	-92%	-11%	10µM*	17%
Cn1nnnc1SCC1=C(C(=O)O)N2C(=O)C(NC(=O)C3CC3c3ccccc3)C2SC1 (centres undefined)	-105*	-14%	-32%	-14%	-5%
O=C(NC1CCCC1)C(c1ccncc1)N(CCCN1CCOCC1)C(=O)c1ccc(-c2ccccc2)[nH]1 (centres undefined)	-5	i	-5%	1%	-10%
Cc1c(C)c2cccnc2c2ncccc12	.	?	0.89µM*	?	2%
COc1ccc2cc1Oc1ccc(cc1)C[C@H]1c3c(cc(OC)c4c3Oc3c(ccc5c3[C@H](C2)N(C)CC5)O4)CCN1C	7	i	0%	2%	9%
O=C(O)CNC(=O)CNC(=O)CNC(=O)CSC(=O)c1ccccc1	.	.	.	.	8%
C=CCn1c(NCc2ccccc2O)nc2ccccc21	-2	i	-8%	?	2%
Cc1onc(-c2ccc3c(c2)OCO3)c1-c1ccc2[nH]ccc2c1	-3	-35%	?	8.9µM*	-1%
COc1ccc(-c2noc(-c3ccccc3NC(=O)c3cc(OC)c(OC)c(OC)c3)n2)cc1	.	-10%	3%	9%	.
O=C(NCc1ccccc1)C1=C[C@@H](c2csc3ccccc23)C[C@@H](OCc2ccc(CO)cc2)O1	9	-20%	-6%	8.9µM*	-1%
Cc1cccc(C)c1OCC(=O)Nc1oc(-c2ccccc2)c(-c2ccccc2)c1C#N	.	-34%	?	10µM*	-17%
CCOC(=O)c1cc(S(=O)(=O)Nc2ccc(C)cc2Cl)[nH]n1	.	-16%	-3%	-11%	-2%
O=c1c2cc3c(cc2n(Cc2cccc(F)c2)c(=O)n1Cc1nc(-c2ccccc2)no1)OCO3	.	i	3%	13%	.
COc1ccc(Nc2sc(C(=O)c3ccc(Cl)cc3)c(N)c2C(=O)Nc2ccccc2OC)cc1	1	-40%	-32%	-29%	3%
CC1CCN(c2ccc(-c3cccc(NC(=O)C(F)(F)F)c3)nn2)CC1	14	-26%	81%	1µM*	-3%
COc1cc2c(cc1O)CCN[C@@]21CS[C@H]2c3c(OC(C)=O)c(C)c4c(c3C(COC1=O)N1C2C2c3c(cc(C)c(OC)c3O)CC([C@@H]1O)N2C)OCO4 (some centres undefined)	.	.	.	.	-14%
CCOC(=O)C1=C(CNCCc2ccc(Cl)cc2)NC(=O)NC1c1cccc([N+](=O)[O-])c1 (centres undefined)	0	-11%	-7%	10µM*	11%
OCc1cc([C@@H](O)CNCCCCCCOCCCCc2ccccc2)ccc1O	.	.	.	.	38%
CN(C)CCCN1C(=O)c2cccc3cccc(c23)C1=O	4	i	?	-16%	-9%
CC(=O)Nc1cccc(-c2ccnc3c2CC(C(=O)Nc2cccc(NS(C)(=O)=O)c2)O3)c1 (centres undefined)	.	i	7%	25%	-11%
COc1ccc(-c2cnc(C)o2)cc1S(=O)(=O)Nc1ccc(OC(F)(F)F)cc1	.	i	-4%	?	.
COc1cc(CN2CC(=O)N(c3ccc(C)c(Cl)c3)C2=S)cc(OC)c1OC	-3	i	-19%	8.9µM*	12%
O=C(CSc1nc(-c2ccccc2)c(-c2ccccc2)o1)N1CCCCC1	.	-31%	2%	11µM*	-1%
COc1cc2ncc3c(-c4ccccc4)nn(-c4ccc(C)cc4)c3c2cc1OC	.	i	-9%	14%	.
SMILES	TSHR antagonist	PTHR1 ag	GLP1R cytotox	GLP-1R inv ag	GLP1R ag
COc1cc(/C=C/c2ccc3cccc(O)c3n2)cc(Br)c1OC	2	-11%	?	4.5µM*	?
CS(=O)(=O)Nc1cccc(NC(=O)C2Cc3c(-c4ccccc4)ccnc3O2)c1 (centres undefined)	.	-1%	-21%	0.89µM*	15%
COc1ccccc1NS(=O)(=O)c1ccc(C)c(NC(=O)NC2CCCCC2)c1	-6	-41%	-8%	11µM*	5%
CC(C)(C)OC(=O)NCCc1nnc(SCc2c(Cl)cccc2Cl)o1	-11	22%	10%	2%	3%
CN1C(=O)/C(=C/c2ccc(OCc3ccccc3F)cc2)NC1=S	-70*	i	-12%	-1%	-4%
CC(C)NC(=S)N1CCC(Cc2ccccc2)CC1	-7	-6%	-8%	?	-2%
CCOc1ccccc1CNC(=O)c1oc2c(c1C)-c1nn(Cc3cccc(Cl)c3)cc1CC2	.	i	-5%	?	.
CCCCC(CC)C(=O)Oc1ccc(O)c(C(C)(C)C)c1 (centres undefined)	9	-5%	?	5.6µM*	17%
CC(C)(C)c1nnc(N/N=C/c2cc(Br)ccc2O)n(N)c1=O	-37	-31%	?	3.5µM*	-18%
Cc1csc2nc(-c3ccc(NS(=O)(=O)c4cccc(F)c4)cc3)cn12	.	i	1%	15%	3%
Cc1ccc(-n2nc(CO)c(C(=O)NCCCCc3ccccc3)n2)cc1C	.	-42%	0%	3%	.
Cc1ccc(NC(=O)C(Cc2ccccc2)n2cccc2)cc1 (centres undefined)	-3	-20%	-5%	?	6%
CCC1CN(C(=O)Nc2cc(OC)cc(OC)c2)c2ccccc2S1 (centres undefined)	.	?	17%	?	.
CCCCN1C(=O)C(O)(CC(=O)c2ccc(C(C)(C)C)cc2)c2ccccc21 (centres undefined)	.	-16%	-3%	?	.
CCCCNCC1C(Oc2ccc(Cl)cc2)C(=O)N1c1ccccc1C (centres undefined)	1	-9%	?	10µM*	3%
O=C(NC(NC(=S)Nc1ccccc1Cl)C(Cl)(Cl)Cl)c1cccc(Cl)c1 (centres undefined)	-35	-28%	-4%	2.8µM*	-40%
c1ccc2nc(-c3nc4ccccc4[nH]3)ccc2c1	-7	-23%[57.5 µM]	-2%	10µM*	-22%
NC(N)=N/N=C/c1cccc([N+](=O)[O-])c1O	29	i	0%	6%	-2%
CC1(C)CC(=O)CC2(C1)NCC(c1ccccc1)c1c2[nH]c2ccccc12 (centres undefined)	-4	-59%	-12%	10µM*	8%
O=C(Nc1cccc(C(=O)O)c1)Nc1cccc2ccccc12	-3	-59%	4%	-17%	0%
CCCCCC(=O)Nc1nc(C)c(-c2csc(Nc3cc(OC)ccc3OC)n2)s1	105	45µM*	1%	-3%	0%
CN(C)CCNc1nc2sc3c(c2c(=O)n1CCc1ccccc1)CCCCC3	4	i	?	?	8%
CN(C)CCN1C(=O)c2cccc3cc([N+](=O)[O-])cc(c23)C1=O	.	i	?	1.8µM*	-19%
Cc1ccc(SCc2c(C(=O)N/N=C/c3ccc4c(c3)OCO4)nnn2-c2nonc2N)cc1	18	-4%	2%	0%	-6%
COc1cccc(N2CCN(C(=O)c3cccc(NC(=O)c4nsc5ccccc45)c3)CC2)c1	.	-41%	-10%	?	.
Cc1nc([N+](=O)[O-])cn1-c1ccc([N+](=O)[O-])cc1	.	.	.	.	6%
CCOC(=O)c1nc(C)nc(Sc2n[nH]c(-c3ccc(C(C)(C)C)cc3)n2)c1C	-12	i	-14%	10µM*	-7%

Bioassay records deposited in PubChem BioAssay by National Center for Advancing Translational Sciences (NCATS).
